Assay results taken from PubChem BioAssay (NCATS).
Results filed as inconclusive are left out. Values without a mark were called inactive. Active and inactive are the calls of the source. Calls come from the whole dose curve; as a rule, active = well fitted inhibition curve with a large enough effect; inconclusive = small, poorly fitted or top-dose-only effect; inactive = flat fitted curve, though single readings scatter.

System: MCC-26
Assay: qHTS assay to identify novel small-molecules to repurpose for Merkel cell carcinoma treatment (AID 1296009); note: nearly all actives have a fitted effect of over 60% in size
Conditions: MCC and control cell lines, CellTiter-Glo viability, 72 h; series mostly up to 46 µM; activity change, negative = cytotoxicity: at the top concentration
From the text: MCC is a rare and aggressive neuroendocrine skin cancer with limited treatment options. Approximately 80% of MCCs have the Merkel cell polyomavirus (MCPyV) DNA integrated into the host genome (virus-positive: VP-MCC) and viral oncogenes drive oncogenesis. The remaining MCCs are virus-negative (VN-MCC) and are caused by UV mutagenesis. To identify novel treatments for VP-MCC and/or VN-MCC we screened three VP-MCC cell lines (WAGA, MKL-1, MKL-2), three VN-MCC cell lines (MCC-13, MCC-26, UISO), and four immortalized, non-transformed control cell lines (HaCaT, HEK293T, CRL7250, NIH-3T3) against ~2,400 compounds in the NCGC Pharmaceutical Collection (NPC) and ~1,900 compounds in the Mechanism Interrogation PlatE (MiPE). Using cell viability as a readout (CellTiter-Glo assay) we found both overlapping and distinct drugs that can be repurposed for the treatment of VP-MCC and VN-MCC.
A high-throughput screen was conducted in 1536-well white flat bottom plates (Corning) on a Kalypsys robotic system. Cell lines WAGA, MKL-1, MKL-2, MCC-13, MCC-26, UISO, HaCaT, HEK293T, CRL7250, and NIH-3T3 were screened against 2 small molecule annotated drug libraries NPC and MIPE in dose response (8 and 11 pt. respectively) measuring cell viability after 72 hours of incubation. […] A 1,536 pintool (Kalypsys) was used to transfer 23 nL of compound in DMSO to the 1,536-well assay plates. After 72 hr incubation at 37 degree celsius, 2.5 uL of CellTiter-Glo (Promega) was dispensed into each well using a BiorapTR. Plates were incubated at room temperature for 10 min, transferred to a ViewLux (PerkinElmer) and the luminescence was recorded using an exposure time of 2 seconds. Relative luminescence units (RLUs) were normalized to in-plate controls (no cells as a positive (cytotoxicity) control, DMSO as negative control) and the normalized data was processed using NCATS in-house software.
% is set by controls: 0 for no effect and ±100 for the full control effect; potency is the fitted concentration of half-maximal effect.

SMILES | activity change, negative = cytotoxicity | Potency
CC(O)C1C(=O)N2C(C(=O)O)=C(SC3CNC(C(=O)N(C)C)C3)C(C)C12 (stereo not given) | -0.449% | –
COC(=O)Nc1ccc(-c2nc(N3CCOCC3)c3cnn(C4CCN(Cc5cccnc5)CC4)c3n2)cc1 | – | 8.33 µM (active)
O=C1CCC[C@@H]2[C@H]3CCC[N+]4([O-])CCC[C@@H](CN12)[C@@H]34 (stereo not given in full) | 6.97% | –
CCOc1ccccc1OCCNC(C)Cc1ccc(OC)c(S(N)(=O)=O)c1 (stereo not given) | 0.729% | –
CCCCCCCCCC(=O)N[C@@H](Cc1c[nH]c2ccccc12)C(=O)N[C@H](CC(N)=O)C(=O)N[C@@H](CC(=O)O)C(=O)N[C@@H]1C(=O)NCC(=O)N[C@@H](CCCN)C(=O)N[C@@H](CC(=O)O)C(=O)N[C@H](C)C(=O)N[C@@H](CC(=O)O)C(=O)NCC(=O)N[C@H](CO)C(=O)N[C@@H]([C@@H](C)CC(=O)O)C(=O)N[C@@H](CC(=O)c2ccccc2N)C(=O)O[C@@H]1C | 7.52% | –
COc1ccc(CC2c3cc(OC)c(OC)cc3CC[N+]2(C)CCC(=O)OCCCCCOC(=O)CC[N+]2(C)CCc3cc(OC)c(OC)cc3C2Cc2ccc(OC)c(OC)c2)cc1OC (stereo not given) | 2.59% [at 9.22 µM] | –
CN(C)CC(C)(C)CNc1nn2c(-c3ccccc3)nnc2cc1C1CCC1 | -1.11% | –
CCOc1cc2ncc(C#N)c(Nc3ccc(F)c(Cl)c3)c2cc1NC(=O)C=CCN(C)C | – | 14.8 µM (active)
Cc1cc(Nc2cc(NC(=O)c3c(Cl)cccc3Cl)ccn2)nc(N)n1 | – | 26.4 µM (active)
CN1CCN(c2cc(C(=O)Nc3ccc4c(c3)-c3c(c(C(N)=O)nn3-c3ccc(F)cc3)CC4)c(Cl)cn2)CC1 | -19.6% | –
Cc1cc(Nc2nc(N[C@@H](C)c3ccc(F)cc3)c(C#N)cc2F)n[nH]1 | – | 7.43 µM (active)
O=C(O)[C@H](Cc1c[nH]c2ccccc12)N1C(=O)c2ccccc2C1=O | -13.5% [at 92.7 µM] | –
Cc1nc2ccc(CN(C)c3ccc(C(=O)N[C@@H](CCC(=O)O)C(=O)O)s3)cc2c(=O)[nH]1 | -16.6% | –
Nc1nc(NCCNc2ncc(-n3ccnc3)c(-c3ccc(Cl)cc3Cl)n2)ccc1[N+](=O)[O-] | 7.57% | –
Nc1cc(C(F)(F)F)c(-c2cc(N3CCOCC3)nc(N3CCOCC3)n2)cn1 | – | 2.35 µM (active)
Cc1c(Cn2c(C)nc3c(C(=O)O)cc(N4CCOCC4)cc32)cccc1C(F)(F)F | -4.37% | –
O=c1[nH]nc(Sc2ncc([N+](=O)[O-])s2)n1-c1ccc2c(c1)OCCO2 | – | 10.5 µM (active)
C[C@H]1C[C@@H]2[C@@H]([C@@H](O)C[C@@]3(C)[C@H]2CC[C@]3(O)C(=O)CO)[C@@]2(C)C=CC(=O)C=C12 | -13.9% | –
Cc1c(NC(=O)OC[C@@H]2COCCN2)cn2ncnc(Nc3ccc4c(cnn4Cc4cccc(F)c4)c3)c12 | -11% | –
CCN1CCN(Cc2ccc(-c3cc4c(N[C@H](C)c5ccccc5)ncnc4[nH]3)cc2)CC1 | – | 0.743 µM (active)

SMILES | activity change, negative = cytotoxicity | Potency
Cn1cncc1[C@@](N)(c1ccc(Cl)cc1)c1ccc2c(c1)c(-c1cccc(Cl)c1)cc(=O)n2C | -16% | –
CC(C)(C)c1cc(NC(=O)Nc2ccc(-c3cn4c(n3)sc3cc(OCCN5CCOCC5)ccc34)cc2)no1 | -2.54% | –
COc1cccc(Nc2c(C(N)=O)cnc3c(C)cc(S(=O)(=O)c4cccc(C(=O)N(C)C)c4)cc23)c1 | -7.8% [at 16.1 µM] | –
C=CC(=O)Nc1cccc(Oc2nc(Nc3ccc(N4CCN(C)CC4)cc3OC)ncc2Cl)c1 | – | 11.8 µM (active)
C=CC(=O)Nc1cc2c(Nc3ccc(F)c(Cl)c3)ncnc2cc1C#CC(C)(C)N1CCN(C)CC1 | – | 10.5 µM (active)
Cc1[nH]c2ccccc2c1CCNCc1ccc(C=CC(=O)NO)cc1 | – | 0.935 µM (active)
C=CC(=O)Nc1cccc(Oc2nc(Nc3ccc(N4CCN(C)CC4)cc3)ncc2Cl)c1 | – | 11.8 µM (active)
COc1cc2c(Oc3ccc(NC(=O)C4(C(=O)Nc5ccc(F)cc5)CC4)cc3F)ccnc2cc1OCCCN1CCOCC1 | – | 4.69 µM (active)
COc1ccc(-n2nc(C(N)=O)c3c2C(=O)N(c2ccc(N4CCCCC4=O)cc2)CC3)cc1 | -3.39% | –
Nc1nc(-c2nn(Cc3ccccc3F)c3ncccc23)nc(N)c1N1CCOCC1 | -2.36% | –
CN(C)c1nc(Cc2ccc(NC(=O)c3ccc4ccccc4c3)cc2)nc(Cl)c1CC(=O)O | -3.56% | –
Clc1cccc(-c2nnnn2Cc2cccnc2)c1Cl | 7.81% | –
CC=C1NC(=O)[C@H]2CSSCCC=C[C@H](CC(=O)N[C@H](C(C)C)C(=O)N2)OC(=O)[C@H](C(C)C)NC1=O | – | 0.0662 µM (active)
CC1(O)CC(c2nc(-c3ccc4ccc(-c5ccccc5)nc4c3)c3c(N)nccn23)C1 (stereo not given) | -15.4% | –
O=C(O)Cn1nnc(-c2cc(N3CCC(Oc4cc(F)ccc4Br)CC3)no2)n1 | 4.82% | –
CCCCN1CCC(CNC(=O)c2c3n(c4ccccc24)CCCO3)CC1 | -0.376% | –
Cc1cc(Nc2cc(N3CCN(C)CC3)nc(C=Cc3ccccc3)n2)n[nH]1 | – | 9.59 µM (active)
C=CC(=O)Nc1cc2c(Nc3ccc(F)c(Cl)c3)ncnc2cc1OCCCN1CCOCC1 | -8.67% | –
CN1CCN(Cc2ccc(NC(=O)Nc3ccc(Oc4cc(NC(=O)C5CC5)ncn4)cc3)cc2C(F)(F)F)CC1 | – | 1.18 µM (active)
CC(C)C[C@H](NC(=O)CNC(=O)c1cc(Cl)ccc1Cl)B(O)O | – | 0.526 µM (active)
